Rows were chosen to be rich in hits. Some 19% of all compounds tested hit in one or more screens of this group.
TDP1 cell CPT = growth inhibition of DT40 Tdp1-/-;hTDP1 cells with camptothecin (screen for TDP1 inhibitors); Potency, µM (series often up to 46.2 µM), without a hit: at the highest dose activity change, negative = growth inhibition, actives largely listed as inhibitors; 420,000 compounds, 12% hits; chicken DT40 Tdp1-/-;hTDP1 cells + 20 nM CPT, ATP luminescence, 48 h; note: nearly all actives have a fitted effect of over 55% in size
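Chicken DT40 Tdp1-/- cells stably complemented with human TDP1 were seeded at 400 cells/well in medium containing 20 nM camptothecin, exposed to pin-transferred compounds, and grown at 37 °C for at least 48 hr. Viability was read as ATP luminescence.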
TDP1 inh = blocks human tyrosyl-DNA phosphodiesterase 1. Q9NUW8. recombinant TDP1, AlphaScreen DNA substrate cleavage. Potency, µM (doses to about 130 µM), inactives show top-dose activity change, negative = inhibition, hits mostly inhibitors. 350,000 compounds, 0.28% hits. AID 485290; note: nearly all actives have a fitted effect of over 40% in size
Target sequence (Q9NUW8 whole entry, looked up): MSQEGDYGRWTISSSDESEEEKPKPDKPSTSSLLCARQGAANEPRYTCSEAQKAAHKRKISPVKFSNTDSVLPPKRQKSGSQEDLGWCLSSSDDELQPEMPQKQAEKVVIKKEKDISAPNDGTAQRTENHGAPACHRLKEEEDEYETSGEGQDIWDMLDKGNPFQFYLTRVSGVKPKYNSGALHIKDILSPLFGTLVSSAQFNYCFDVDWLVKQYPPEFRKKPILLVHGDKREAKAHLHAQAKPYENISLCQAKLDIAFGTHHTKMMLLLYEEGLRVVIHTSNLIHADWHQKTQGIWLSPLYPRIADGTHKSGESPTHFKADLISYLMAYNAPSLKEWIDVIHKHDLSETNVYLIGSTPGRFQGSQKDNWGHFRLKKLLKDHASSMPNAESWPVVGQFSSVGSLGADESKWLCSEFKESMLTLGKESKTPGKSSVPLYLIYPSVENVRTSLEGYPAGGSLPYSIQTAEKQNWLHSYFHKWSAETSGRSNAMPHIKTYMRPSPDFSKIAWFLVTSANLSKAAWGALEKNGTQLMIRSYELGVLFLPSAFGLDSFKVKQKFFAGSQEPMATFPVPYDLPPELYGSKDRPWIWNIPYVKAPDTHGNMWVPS
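Signal: AlphaScreen proximity between streptavidin donor and anti-FITC acceptor beads on intact substrate. Reaction: Tdp1 1 nM, substrate 15 nM final, 5 min RT after 15 min compound preincubation.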
DT40 TDP1 no CPT = qHTS for Inhibitors of human tyrosyl-DNA phosphodiesterase 1 (TDP1): qHTS in cells in absence of CPT | DT40 Tdp1-/- hTDP1 cells, no CPT, ATP luminescence, 48 h | Potency, µM (series often up to 46.2 µM), for the others: top-dose activity change, negative = growth inhibition, usual class: inhibitors | 420,000 compounds, 15% hits | AID 686978, 2013; note: nearly all actives have a fitted effect of over 55% in size
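DT40 Tdp1-/-;hTDP1 cells, no CPT (DMSO vehicle only), 400 cells/well; compounds pin-transferred; ≥48 hr, 37 °C; CellTiter-Glo 30 min RT dark, luminescence read.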
RORgamma inh = blocks mouse ROR gamma transcriptional activity; 310,000 compounds, 5.4% hits; Drosophila S2 Gal4-RORgamma UAS-luciferase reporter, 20 h; Potency, µM (highest dose often 53.6 µM), inactives show at the top dose activity change, negative = inhibition, hits mostly inhibitors; AID 2551; P51450; note: nearly all actives have a fitted effect of over 60% in size
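Drosophila S2 cells stably expressing Gal4-DBD/mouse RORγ fusion under metallothionein promoter plus UAS-luciferase; compound 1 h, then 700 uM CuSO4 induction for 20 h at ambient temperature; inhibition read as reduced luminescence.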
VP16 counter = Gal4-VP16 reporter inhibition counter-screen | Drosophila S2 Gal4-VP16 UAS-luciferase, luminescence, 20 h | Potency, µM (top dose mostly 53.6 µM), for inactives: at the top dose activity, negative = inhibition, most hits filed as inhibitors | 310,000 compounds, 3.5% hits | AID 2546;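 note: Gal4-VP16 expression switched on by copper sulfate through the metallothionein promoter; nearly all actives have a fitted effect of over 50% in size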
* hit, by the source's call; ? = inconclusive; · = no result given; [ ] = remark or other dose. Calls come from the whole dose curve; as a rule, active = well fitted curve in the direction sought with a large enough effect; inconclusive = small, poorly fitted or top-dose-only effect, or another doubt; inactive = no such curve, though single readings can be large; an effect the other way counts as inactive or inconclusive. % is set by controls: 0 for no effect and ±100 for the full control effect; potency is the fitted concentration of half-maximal effect.

SMILES	TDP1 cell CPT	TDP1 inh	DT40 TDP1 no CPT	RORgamma inh	VP16 counter
CCOC(=O)CC1(NC(=O)c2cc(COc3cccc(OC)c3)on2)CCCCC1	23µM*	-12%	10µM*	?	?
CCOc1c(Cl)cc(CNC(C)(C)CC(C)(C)C)cc1OC	?	9%	21µM*	-13%	8%
O=C(NCCSc1c(-c2ccc(Cl)cc2)[nH]c2ccccc12)c1ccc(S(=O)(=O)N2CCOCC2)cc1	3.7µM*	9%	3.7µM*	·	·
COc1cccc(-c2nn(C)c3sc(C(=O)NCc4ccco4)cc23)c1	21µM*	9%	-27%	24%	1%
COc1ccccc1NS(=O)(=O)c1ccc(C(=O)NCCCn2ccnc2)cc1	-16%	1%	13%	·	·
COc1ccc(C)cc1NC(=O)Nc1cccc(OCc2cc(=O)n3ccc(C)cc3n2)c1	9.2µM*	8%	9.2µM*	·	·
Cc1ccc(C)c(NC(=O)N2CC=C(c3c[nH]c4ccccc34)CC2)c1	?	11%	?	·	·
COCCn1c(=O)c(-c2cccc(C#N)c2)nc2cnc(Oc3ccc(OC)cc3)nc21	?	·	?	?	-3%
CC(C)c1ccc(NC(=O)COC(=O)CCC(=O)c2cccs2)cc1	-3%	0%	18%	15%	-11%
CCOC(=O)c1c(C)[nH]c(C)c1C(=O)COC(=O)c1cc(OC)c(OC)cc1OC	-22%	3%	?	5%	3%
O=C(NNC(=O)c1ccc(Br)s1)NC1CCCCC1	-15%	56µM*	-4%	4%	-5%
Cc1ccc2c(c1)c(C)c(C)n2CC(O)CN1CCOCC1 (stereo not given)	-18%	3%	-5%	-13%	-5%
Cc1ccc(COC(=O)c2cc(S(=O)(=O)N3CCCCC3)ccc2N2CCOCC2)cc1	?	-3%	26µM*	·	·
CCCC(=O)Nc1ccc2nc(SCC(=O)N3CCOCC3)sc2c1	?	-3%	?	·	·
O=S(=O)(NCc1cccs1)NCc1ccccc1F	-9%	-1%	-14%	9%	9%
CCOC(=O)c1cnc2ccc(OC)cc2c1NCCc1ccccc1	?	0%[12.3 µM]	10µM*	·	·
CC(C)NCc1c(O)c(Br)cc2oc3c(c12)CCCC3	4%	0%	-14%	?	-4%[0.365 µM]
Cc1ccc(C(=O)NC2CC(C)(C)NC(C)(C)C2)cc1	15%	·	10%	?	-6%
COc1ccc(-c2cn3c(n2)CCC3)cc1	-6%	-1%	-11%	?	-2%
CCN(CC)S(=O)(=O)c1ccc(NC(=O)CSc2nnc3c(n2)[nH]c2ccccc23)cc1	7.1µM*	·	6.3µM*	·	·
COc1ccc(NC2=C(Cl)C(=O)N(c3ccccc3)C2=O)c(OC)c1	18µM*	6%	8%	2%	-7%
CCn1c(C)c(C)c2cc(C(=O)NCc3ccc(F)cc3)ccc21	?	13%	?	·	·
Cn1c(SCC(=O)NN2C(=O)NC(C)(c3ccccc3)C2=O)nnc1-c1ccncc1 (stereo not given)	-15%	0%	29µM*	·	·
CCC1CCCCN1CC(=O)Nc1cc(OC)c(OC)cc1C#N (stereo not given)	-8%	-5%	?	-17%	9%
COc1cccc(OC)c1C(=O)NC(=S)NNC(=O)[C@H]1C[C@@H]1c1ccccc1	?	9%	-3%	4µM*	-16%
SMILES	TDP1 cell CPT	TDP1 inh	DT40 TDP1 no CPT	RORgamma inh	VP16 counter
CCN(CC)S(=O)(=O)c1ccc(N2CCN(S(=O)(=O)c3ccc4c(c3)OCCO4)CC2)nc1	21µM*	2%	?	25%	-16%
CCOC(CC(=O)NNC(=O)c1c(-c2c(Cl)cccc2Cl)noc1C)OCC	-13%	7%	-21%	17%	-1%
COc1ccccc1N1CCN(CCCNC(=O)c2nnc(Cc3ccc(F)cc3Cl)o2)CC1	?	0%[12.3 µM]	?	·	·
COc1ccc(CNC(=S)N/N=C/c2ccc(O)c(OC)c2)cc1	-8%	7%	-21%	10µM*	16µM*
O=C1NC[C@H](c2ccccc2)OC(=O)[C@H](Cc2ccc(F)cc2)C/C=C\C[C@@H]1CC(=O)N(CCO)Cc1ccccc1	21µM*	1%	16µM*	·	·
Cc1ccc(Cn2c(C(C)NC(=O)c3ccccc3)nc3ccccc32)cc1 (stereo not given)	?	5%	6.5µM*	·	·
CCOC(=O)CSc1nc2cc(OCC)ccc2cc1C#N	-21%	-2%	-24%	8%	0%
CCN(CC)CCOC(=O)c1ccc(NC(=O)c2ccc(Cl)c(S(=O)(=O)N3CCCCCC3)c2)cc1	21µM*	4%	?	?	?
Cc1ccc(-c2cc(C(=O)Nc3cc(C(=O)O)ccc3C)c3ccccc3n2)cc1	8%	?	?	14%	2%
Cn1cc(C(=O)N2CCN(c3ccccc3)CC2)c(=O)c2cc(S(=O)(=O)N3CCCC3)ccc21	-16%	4%	-28%	7%	3%
Cc1ccc(-c2cc(C(=O)NCCc3ccccc3)c3ccccc3n2)cc1C	21µM*	5%	?	·	·
Cc1ccc(-c2nnc(Nc3ccc(O)cc3)c3ccccc23)cc1S(=O)(=O)N1CCN(C)CC1	?	·	18µM*	·	·
Cc1nc2cccnc2n1-c1cccc(C(=O)NCc2cccc(Cl)c2)c1	21µM*	6%	18µM*	·	·
Cc1ccsc1C(=O)C1CCCN(Cc2cc(F)ccc2-n2cccn2)C1 (stereo not given)	9.2µM*	0%	12µM*	-17%	1%
COC(=O)c1ccc2c(=O)n(-c3ccccc3F)c(=S)[nH]c2c1	-28%	8%	-25%	3.2µM*	5.6µM*
Cc1ccc(Cc2c(-c3ccc(C)cc3)nc3c(C)cc(Br)cn23)cc1	16µM*	·	16µM*	·	·
Cc1ccc(C(=O)c2c3ccc([N+](=O)[O-])cc3[n+]([O-])n2CCC(N)=O)cc1	5.8µM*	·	15µM*	0%	1%
Cc1cc(C(C)(C)C)cc(C)c1C[n+]1ccc2ccccc2c1	0.41µM*	·	0.23µM*	?	?
N#Cc1c(SCc2ccccc2)nc(N2CCOCC2)c2c1CCCC2	5%	-7%	-29%	29%	7%
Cc1ccc(-n2ncc3c(N4CCN(c5ccc(F)cc5)CC4)ncnc32)cc1	-2%	13%	11%	·	·
CCN(CC)C(=O)C1CCC(CNS(=O)(=O)c2cccc3nsnc23)CC1 (stereo not given)	1%	2%	-2%	6%	4%
Cc1ccc(-n2nc3c(=O)n(CC(=O)NCCc4ccco4)nc(C)c3c2C)cc1	?	4%	-7%	10%	-3%

Bioassay records as filed in PubChem.
